IL-1B inflam inh – inflammasome signaling inhibition, IL-1 beta readout; THP-1 LPS/ATP IL-1B secretion, AlphaLISA, 16 h; stronger effect = lower value; activity change, % at 57.5 µM; hit rate 4.7% among 360,000; AID 743279; in the data active = activity change below about -50%; inconclusive = mostly about -30% to -49%
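THP-1 cells pretreated 1 hr with compounds (up to 57.5 uM final), then stimulated with LPS (250 ng/mL final) plus ATP (1.25 mM final); secreted IL-1B measured by AlphaLISA after 16 hr, decreased signal indicating inhibition.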
HT1080 IDH1KD tx – HT-1080 IDH1 knockdown cell toxicity (counter line). HT-1080 IDH1 knockdown viability, ATP luminescence, 48 h. hit rate 2% among 360,000. Potency, µM (titrated, usually from 46.1 µM), inactives show at the top dose activity, negative = toxicity, usual class: cytotoxic;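 note: potency is the fitted concentration of half-maximal effect; 0% = DMSO wells and -100% = cell-free medium wells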
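Luminescent ATP read-out (CellTiter-Glo, 10 min at room temperature) after 48 h compound exposure at 37 °C gave viability of IDH1-knockdown HT-1080 cells. Activity was normalised to DMSO and cell-free wells, then fitted as concentration-response curves.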
HT1080-NT tox – kills 2HG-producing HT-1080-NT fibrosarcoma cells; Potency, µM (top dose mostly 46.1 µM), for inactives: at the top dose activity, negative = less viability, usual class: cytotoxic; HT-1080-NT fibrosarcoma viability, CellTiter-Glo ATP luminescence, 48 h; hit rate 1.6% among 360,000; AID 686970;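 note: NT is the 2HG producing partner of a matched IDH1 knockdown line; potency is the fitted concentration of half-maximal effect; 0% = DMSO-treated cells and -100% = media-only wells without cells; nearly all actives have a fitted effect of over 55% in size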
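A 48-hour cytotoxicity screen used HT-1080-NT cells plated 2 hours before compound delivery. ATP-based CellTiter-Glo luminescence measured viability, normalized to DMSO and no-cell controls.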
ELG1 repair inh – blocks ELG1-dependent DNA repair in HEK293T cells; HEK293T ELG1-luciferase reporter, luminescence, 16 h; DNA damage induced by 5-fluorouridine; Potency, µM (titrated, usually from 46.1 µM), for the others: at the highest dose activity change, negative = inhibition, most hits filed as inhibitors; hit rate 2.3% among 330,000; AID 504467; note: potency is the fitted concentration of half-maximal effect; nearly all actives have a fitted effect of over 55% in size
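Step one: seed 2,000 cells per well. Step two: pin-transfer compound or DMSO alongside 5-fluorouridine. Step three: incubate 16 hr, 37 °C, 5% CO2. Step four: add ONE-Glo, wait 30 min, read luminescence.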
DT40 TDP1 CPT – DT40-hTDP1 cell growth loss with CPT; chicken DT40 Tdp1-/-;hTDP1 cells + 20 nM CPT, ATP luminescence, 48 h; Potency, µM (highest dose often 46.2 µM), inactives show at the top dose activity change, negative = growth inhibition, actives largely listed as inhibitors; hit rate 12% among 420,000; AID 686979; note: potency is the fitted concentration of half-maximal effect; nearly all actives have a fitted effect of over 55% in size
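Chicken DT40 Tdp1-/- cells stably complemented with human TDP1 were seeded at 400 cells/well in medium containing 20 nM camptothecin, exposed to pin-transferred compounds, and grown at 37 °C for at least 48 hr. Viability was read as ATP luminescence.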
TDP1 cell noCPT – qHTS for Inhibitors of human tyrosyl-DNA phosphodiesterase 1 (TDP1): qHTS in cells in absence of CPT; DT40 Tdp1-/- hTDP1 cells, no CPT, ATP luminescence, 48 h; Potency, µM (top dose mostly 46.2 µM), for the others: at the highest dose activity change, negative = growth inhibition, most hits filed as inhibitors; hit rate 15% among 420,000; note: potency is the fitted concentration of half-maximal effect; nearly all actives have a fitted effect of over 55% in size
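DT40 Tdp1-/-;hTDP1 cells, no CPT (DMSO vehicle only), 400 cells/well; compounds pin-transferred; ≥48 hr, 37 °C; CellTiter-Glo 30 min RT dark, luminescence read.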
An asterisk follows results filed as active; ? = inconclusive; nt = no result shown; [ ] = dose if it differs, or a comment. This is a sample that favours compounds with a hit; in the whole collection about 19% have one here. Unless noted, calls come from the whole dose curve; as a rule, active = well fitted curve in the direction sought with a large enough effect; inconclusive = small, poorly fitted or top-dose-only effect, or another doubt; inactive = no such curve, though single readings can be large; an effect the other way counts as inactive or inconclusive. Unless noted, % is set by controls: 0 for no effect and ±100 for the full control effect.

SMILES	IL-1B inflam inh	HT1080 IDH1KD tx	HT1080-NT tox	ELG1 repair inh	DT40 TDP1 CPT	TDP1 cell noCPT
Cc1cccc(-n2c(=O)c3ccccc3n(Cc3ccccc3C#N)c2=O)c1	nt	nt	nt	nt	-28.3%	-9.2%
COc1ccccc1-c1nc2ccccc2c(=O)n1O	10.9	13.0%	18.1%	9.0%	2.4%	-12.1%
CCOC(=O)N1CCN(CC(O)COCc2cc(OC)c(OC)c(OC)c2)CC1 (stereo not given)	12.8	3.0%	17.3%	27.1%	-5.3%	-0.1%
CC1(C)CC(=O)C2=C(C1)N=C1SCCC(=O)N1C2c1cccc([N+](=O)[O-])c1 (stereo not given)	0.0	7.5%	8.1%	-12.1%	-27.4%	-22.9%
COc1nc(=O)n(C2C=CC(=O)O2)cc1F (stereo not given)	0.0	?	?	nt	2.31µM*	2.31µM*
Cc1ccc(/C=C/C(=O)N2CCCN(C(=O)/C=C/c3ccc(C)cc3)CC2)cc1	-17.1	-21.0%	-12.0%	20.1%	?	14.6µM*
O=C(NCc1ccc(F)cc1)C1CCCN(S(=O)(=O)c2cccc3nonc23)C1 (stereo not given)	10.2	-16.0%	-15.9%	2.8%	1.0%	10.8%
Cc1ccc(-c2nc(Nc3ccc(O)cc3)c3ccccc3n2)cc1	-87.8*	20.6µM*	20.6µM*	?	?	20.6µM*
c1ccc2c(c1)Nc1cc3ccccc3cc1S2	4.1	18.8%	22.0%	?	3.3%	-10.3%
O=C1c2cccc3cccc(c23)C(=O)N1CCN1CCN(CC(O)COCc2ccc(Cl)cc2)CC1 (stereo not given)	?	?	20.6µM*	20.6µM*	8.2µM*	14.6µM*
O=C(Nc1ccc(F)cc1)C(c1ccccc1)N1CCN(c2cccc(C(F)(F)F)n2)CC1 (stereo not given)	-29.6	-20.5%	-1.4%	nt	?	?
Nc1ccc(C(=O)O)cc1S(=O)(=O)O	12.2	12.9%	7.8%	2.3%	?	5.8µM*
CC(C)c1ccc(NC(=O)CSc2nc(=O)n(CCN3CCOCC3)c3c2CCC3)cc1	-8.4	1.8%	10.0%	-2.1%	-15.7%	-13.4%
CCN1C(=O)C2CCCCN2c2ccc(C(=O)NCCOC)cc21 (stereo not given)	12.4	8.4%	27.3%	?	21.5%	5.0%
Cc1cccc(N2CCN(C(=O)CN3C(=O)NC4(CCCCCC4)C3=O)CC2)c1C	-11.9	-13.0%	-23.0%	5.3%	?	20.6µM*
CC(C)(C)c1ccc2c(c1)OC(C(=O)N/N=C\c1ccncc1)CO2 (stereo not given)	nt	-25.0%	-6.8%	14.6µM*	?	?
COc1ccc(OC)c(NC(=O)c2nnn(CC(=O)Nc3ccc(C(C)C)cc3)c2N)c1	nt	nt	nt	nt	-101.3%	?
O=C(CN1C(=O)NC2(CCCC2)C1=O)N1CCN(c2cccc(C(F)(F)F)c2)CC1	-3.2	-4.8%	-0.8%	-22.2%	?	20.6µM*
COc1ccc(C(=O)NNC(=O)CSc2nnc(-c3cccnc3)n2C)cc1	0.0	-0.8%	-0.2%	-0.3%	4.7%	5.8%
O=C(Nc1ccccc1)N1CCN(c2ccc(C(F)(F)F)cn2)CC1	?	-6.4%	16.5%	20.6µM*	7.31µM*	23.1µM*
COc1cc2c(cc1NC(=O)COC(=O)c1ccccc1)oc1ccccc12	nt	nt	nt	8.7%	nt	nt
Cc1cc(C)c2[nH]c(=O)c(C(c3nnnn3CC3CCCO3)N3CCC(C)CC3)cc2c1 (stereo not given)	-10.0	8.0%	3.6%	14.5%	?	?
CN(C)CCCNS(=O)(=O)c1ccc(N2CCN(Cc3ccc4c(c3)OCO4)CC2)c([N+](=O)[O-])c1	-69.9*	?	?	-16.4%	23.1µM*	20.6µM*
CC1CCCN(Cc2nc3c(c(=O)n(C)c(=O)n3C)n2Cc2ccc(Cl)cc2)C1 (stereo not given)	nt	nt	nt	nt	-10.2%	-14.8%

Compound activity (PubChem BioAssay)
